Screens (PubChem)
FadD28 FP inh – inhibitors of Mycobacterium tuberculosis FadD28 bisubstrate binding. FadD28 bisubstrate probe binding, fluorescence polarization. 0.22% of 360,000 active. inhibition, % at 12.5 µM; in the data active = inhibition above about 8.5%, passing the limit was not always enough
Mtb UGM inh – blocks M. tuberculosis UGM enzyme; P9WIQ1; purified UGM, fluorescence polarization probe displacement; inhibition, % at 10 µM; 0.06% of 320,000 active; in the data active = inhibition above about 10%, passing the limit was not always enough
Target sequence (P9WIQ1 whole entry, looked up): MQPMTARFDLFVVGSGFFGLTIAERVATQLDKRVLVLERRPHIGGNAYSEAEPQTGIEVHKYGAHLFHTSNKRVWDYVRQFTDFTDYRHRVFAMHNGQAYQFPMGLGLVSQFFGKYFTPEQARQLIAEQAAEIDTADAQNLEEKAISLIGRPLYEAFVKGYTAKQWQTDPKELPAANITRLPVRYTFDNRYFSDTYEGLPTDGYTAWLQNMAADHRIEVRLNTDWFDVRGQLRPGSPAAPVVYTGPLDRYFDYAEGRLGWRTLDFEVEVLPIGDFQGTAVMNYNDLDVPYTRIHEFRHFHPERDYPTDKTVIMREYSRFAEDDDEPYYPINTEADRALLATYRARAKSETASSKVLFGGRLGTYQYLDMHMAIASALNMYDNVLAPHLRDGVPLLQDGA
Mtb BioA inh – inhibitors of Mycobacterium tuberculosis BioA enzyme; purified M. tuberculosis BioA enzyme, plate reader; inhibition, % at 9.99 µM; 0.096% of 360,000 active; in the data active = inhibition above about 40%
Rv3671c protease – inhibitors of M. tuberculosis serine protease Rv3671c; P9WHR9; inhibition, % at 5.96 µM; 0.048% of 320,000 active; in the data active = inhibition above about 38%;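 note: extracellular domain of Rv3671c used as enzyme; 0% = enzyme with DMSO and 100% = no enzyme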
TcdB GH inh – blocks C. difficile toxin B glycohydrolase activity; P18177; AID 652162; 0.24% of 350,000 active; inhibition, % at 9.99 µM; TcdB glycohydrolase enzymatic assay, plate reader; in the data active = inhibition above about 10%
RecA intein inh – blocks M. tuberculosis RecA intein splicing; P9WHJ3; inhibition, % (no concentration beside the values); 0.75% of 290,000 active; cell-free RecA intein splicing, fluorescence; AID 2221; in the data active = inhibition above about 30%;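 note: 0% = vehicle wells and 100% = reference inhibitor control wells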
Active calls of the source: *; i = inactive; ? = inconclusive; · = not tested or not shown. A selection: hits, their analogues and other compounds. The true share with any hit is near 0.9%.

SMILES | FadD28 FP inh | Mtb UGM inh | Mtb BioA inh | Rv3671c protease | TcdB GH inh | RecA intein inh
O=C(CSc1nc2ccccc2o1)N/N=C/c1ccco1 | -4 | -1 | 1 | 9 | 1 | 0
C[C@H](CO)N1C[C@H](C)[C@H](CN(C)Cc2ccc(Oc3ccccc3)cc2)Oc2cc(-c3ccncc3)ccc2S1(=O)=O | · | · | -2 | · | 17* | ·
O=C(C[C@@H]1CC[C@H]2[C@@H](COC[C@@H](O)CN2C(=O)c2ccccn2)O1)NC1CCC1 | · | · | -3 | · | 10* | ·
O=C(NCC[C@@H]1CC[C@H](NC(=O)c2cnccn2)[C@@H](CO)O1)Nc1ccc(F)cc1 | · | · | 7 | · | 0 | ·
Cc1noc(C)c1NC(=O)Nc1ccc2c(c1)C(=O)N(C)[C@H]1CC[C@H](CC(=O)N(C)C)O[C@H]1CO2 | · | · | -1 | · | 0 | ·
Cc1cc(C(=O)CCl)c(C)n1CCc1ccccc1 | · | -1 | · | 5 | 0 | 40*
O=C1c2cc([N+](=O)[O-])ccc2-c2ncccc21 | -1 | 1 | · | -5 | 1 | 46*
Oc1ccc2ccc3[nH]cnc3c2c1 | 2 | 1 | -2 | -6 | 21* | -3
CCOc1ccc(/C=C2\N=C(c3cccs3)OC2=O)cc1OC | · | 38* | · | 14 | · | -2
C[C@@H]1CCCCO[C@@H](CN(C)C(=O)Nc2ccccc2)[C@H](C)CN([C@H](C)CO)C(=O)c2cc(NC(=O)c3ccncc3)ccc2O1 | · | · | 0 | · | -2 | ·
O=S(=O)(c1ccc(F)cc1)c1snnc1-c1ccccc1 | -4 | -2 | · | -5 | 6 | 69*
O=C(O)c1cc(-c2ccc(/C=N/Nc3ccc([N+](=O)[O-])cn3)o2)ccc1Cl | 1 | · | · | · | 1 | ·
O=C(CSc1nc2ccccc2[nH]1)NC1CCCc2ccccc21 (stereo not given) | ? | 0 | · | -4 | 13* | 1
CCOc1ccc(-c2[nH]nc3c2C(c2ccc4c(c2)OCO4)C(C#N)=C(N)O3)cc1OC (stereo not given) | -5 | 0 | 0 | -9 | · | 60*
O=C1C2C(c3ccccc3)CC=CC2[C@H](c2ccc(C(F)(F)F)cc2)N1Cc1ccccc1 (stereo not given in full) | -3 | -2 | 1 | -5 | 0 | 17
COc1cc(/C=N/n2nnnc2N)ccc1OCC(N)=O | -4 | 0 | 4 | 3 | · | -1
Cc1c(Cl)cccc1NC(=O)C1Cc2ccccc2CN1C(=O)c1ccccc1 (stereo not given) | -4 | -5 | · | 0 | 11* | 3
CC(=O)Nc1ccc(NC(=O)Cc2ccc(S(=O)(=O)N3CCCCC3)cc2)cc1 | -1 | · | -3 | · | 13* | ·
COc1cc(/C=C2\SC(=S)N(CCCCC(=O)O)C2=O)ccc1OS(=O)(=O)c1ccc(C)cc1 | 24* | 4 | 4 | -12 | 0 | 21
COc1c2ccoc2c(OCC=C(C)C)c2oc(=O)ccc12 | 2 | 3 | 0 | -10 | -1 | 0
C[C@H](NC(=O)C[C@H]1CC[C@H](NC(=O)C2CC2)[C@@H](CO)O1)c1ccccc1 | · | · | -3 | · | 1 | ·
CCC(=O)N1[C@H](CO)[C@H](c2ccc(C3=CCCCC3)cc2)[C@@H]1CN(C)C(C)=O | · | · | · | · | -1 | ·
Cc1noc2ncnc(Sc3ccc(Cl)cc3)c12 | -2 | 2 | -4 | -3 | · | 13
CCC(=O)N1[C@@H]2c3ccc(C4=CCCC4)c(=O)n3C[C@H]1[C@H](CO)[C@H]2C(=O)N[C@@H](C)c1ccccc1 | · | · | 0 | · | 1 | ·
O=C(C[C@@H]1C[C@H]2c3cc(NC(=O)CC4CC4)ccc3O[C@H]2[C@@H](CO)O1)NCc1cccc(F)c1 | · | · | 0 | · | -1 | ·
SMILES | FadD28 FP inh | Mtb UGM inh | Mtb BioA inh | Rv3671c protease | TcdB GH inh | RecA intein inh
Cn1nc([N+](=O)[O-])nc1S(C)(=O)=O | -4 | · | · | · | 0 | 10
CCc1ccc(C(=O)Cn2ncc(Cl)c(Cl)c2=O)cc1 | -2 | 1 | -2 | -9 | · | 15
CCC(=O)Nc1ccc2c(c1)OC[C@@H](C)N(C(=O)NC(C)C)C[C@@H](C)[C@@H](OC)CN(C)C2=O | · | · | -2 | · | 18* | ·
CC1=NN(c2ccccc2)C(=O)/C1=C/c1c(O)[nH]c(=O)[nH]c1=O | -3 | -1 | 0 | -75 | -2 | 43*
C=CCNc1n[nH]c(=S)s1 | 1 | · | -1 | · | 15* | ·
O=C(c1ccccc1)c1coc2c1C(=O)c1ccccc1C2=O | -1 | -1 | · | -22 | 0 | 17
CCS(=O)(=O)Nc1ccc2c(c1)C(=O)N(C)C[C@H](OC)[C@H](C)CN(C)[C@@H](C)CO2 | · | · | -3 | · | -1 | ·
CCCCn1nc(-c2ccccc2)c2nc3ccccc3nc21 | · | 29* | · | -8 | · | -141
COc1cccc(CNC(=O)C[C@@H]2C=C[C@H](NC(=O)C3CC3)[C@H](CO)O2)c1 | · | · | -3 | · | 0 | ·
C=CCc1ccc(O)c(-c2ccc(O)c(CC=C)c2)c1 | -2 | 2 | 7 | 1 | 11* | 26
CCCc1[nH]nc2c1C(c1ccc(O)c(OC)c1)C(C#N)=C(N)O2 (stereo not given) | -5 | 1 | · | 9 | · | 79*
COc1cc(/C=C2\SC(=O)N(CC(=O)Nc3cccc(C)c3)C2=O)cc([N+](=O)[O-])c1O | 31* | · | · | · | 0 | ·
C[C@H](CO)N1C[C@H](C)[C@@H](CN(C)C(=O)Nc2ccccc2)Oc2ccc(NC(=O)Nc3ccc(C(F)(F)F)cc3)cc2CC1=O | · | · | 0 | · | 1 | ·
Cc1ccc(NC(=O)C2OCCc3ccccc32)cc1C (stereo not given) | -3 | -2 | -1 | -5 | 11* | -12
FC(F)(F)c1nnc(-c2ccccc2)nc1Oc1ccccc1 | 0 | -1 | -6 | -3 | · | 5
O=C(C[C@@H]1CC[C@H]2NC[C@H](O)COC[C@@H]2O1)NCCN1CCCC1 | · | · | · | · | -1 | ·
CC(C)NC(=O)Nc1ccc2c(c1)C(=O)N([C@@H](C)CO)C[C@H](C)[C@@H](CN(C)S(=O)(=O)c1ccc(Cl)cc1)O2 | · | · | -1 | · | 1 | ·
CO[C@H]1CC[C@H]2CCN(C)C(=O)C[C@@H](c3ccccc3)CN(C)C(=O)c3cccc(C#N)c3OC[C@H]1O2 | · | · | 0 | · | 1 | ·
Cc1c(C(=O)O)cccc1-n1c(C)cc(/C=N/Nc2ccc([N+](=O)[O-])cn2)c1C | 34* | -1 | · | 7 | 0 | 3
CN(C)Cc1c(O)ccc2[nH]cnc12 | -4 | -1 | -2 | 10 | · | -3
COC(=O)CCCCCN1C(=O)/C(=C\c2ccncc2)SC1=S | 2 | -5 | · | 2 | 1 | 34*
Cc1ccc(S(=O)(=O)Nc2ccc3c(c2)CC(=O)N([C@H](C)CO)C[C@H](C)[C@H](CN(C)S(=O)(=O)c2cn(C)cn2)O3)cc1 | · | · | 6 | · | 1 | ·
Nc1cccc2nc3ccccc3cc12 | -2 | · | -1 | 12 | · | i
C[C@H]1CN([C@@H](C)CO)C(=O)c2cc(NC(=O)Nc3ccc(F)cc3)ccc2O[C@H]1CN(C)C(=O)Nc1ccc(C(F)(F)F)cc1 | · | · | -2 | · | · | ·
CO[C@@H]1CN(C)C(=O)c2ccc(NC(=O)NC3CCCCC3)cc2OC[C@@H](C)N(C(=O)NC2CCCCC2)C[C@H]1C | · | · | 0 | · | -3 | ·
Cc1[nH]nc2c1C(c1ccc(-c3ccc(Cl)cc3)o1)C(C#N)=C(N)O2 (stereo not given) | -4 | 1 | · | -10 | · | 68*
